Experimental data taken from PubChem BioAssay (NCI).
About 79,000 compounds went through this panel and 15% of them were active in at least one assay; those are over-represented in the sample as a whole. No stated cut-off is given here; in the data, active means growth inhibition above about 70%; inactive means the rest.

Key:
[1] = NCI Yeast Anticancer Drug Screen. Data for the rad50 strain (AID 155);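 further: 0% = growth of vehicle-only cultures of the same strain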; conditions: S. cerevisiae rad50 strain growth inhibition; at 50.0 µM; stronger effect = higher value
How it was run: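 Readout: growth inhibition relative to vehicle-treated cultures. Compound exposure was carried out in a genetically defined yeast strain deficient in DNA damage repair.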

[2] = NCI Yeast Anticancer Drug Screen. Data for the mec2-1 strain (AID 157); conditions: S. cerevisiae mec2-1 strain, at 50.0 µM, stronger effect = higher value
How it was run: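 Yeast mec2-1 mutant treated with compound. Readout: growth inhibition vs vehicle controls.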

[3] = NCI Yeast Anticancer Drug Screen. Data for the sgs1 mgt1 strain (AID 161);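 further: 0% = growth of cultures given vehicle only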; conditions: S. cerevisiae sgs1 mgt1 strain, at 50.0 µM, stronger effect = higher value
How it was run: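 Inhibition of yeast growth, normalised to vehicle-treated controls, is reported for a strain bearing genetic alterations in DNA damage repair.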

[4] = NCI Yeast Anticancer Drug Screen. Data for the cln2 rad14 strain (AID 165);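 further: 0% = growth equal to vehicle treated cultures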; conditions: S. cerevisiae cln2 rad14 strain, at 50.0 µM, stronger effect = higher value
How it was run: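 cln2 rad14 yeast strain; compound exposure; growth inhibition read vs vehicle controls.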

[5] = NCI Yeast Anticancer Drug Screen. Data for the bub3 strain (AID 167); conditions: S. cerevisiae bub3 mutant strain, at 50.0 µM, stronger effect = higher value
How it was run: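 Readout: yeast growth inhibition, expressed relative to vehicle-only wells. The test organism is a mutant strain from a panel with lesions in DNA repair or checkpoint genes.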

[6] = NCI Yeast Anticancer Drug Screen. Data for the mlh1 rad18 strain (AID 175); conditions: S. cerevisiae mlh1 rad18 strain growth inhibition; at 50.0 µM; stronger effect = higher value
How it was run: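 Yeast w/ defined DNA-repair lesions; compound exposure; growth vs vehicle controls → % inhibition.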

Measured: growth inhibition

COc1cc(/C=C(\C#N)C(N)=O)cc(Br)c1O
inactive: [1] -13.5% | [2] -24% | [3] 15.9% | [4] 8.65% | [5] 7.45% | [6] -7.35%

CC(C)CC1=[N+]=C(NC#N)N=C(CCC(=O)Nc2ccccc2[N+](=O)[O-])C1
inactive: [1] -10.1% | [2] -5.5% | [3] -5.55% | [4] 20.9% | [5] 0.65% | [6] 1.7%

CN(C)Cc1ccnc(Cl)n1
inactive: [1] -16.2% | [2] 20.1% | [3] -16.8% | [4] -34.5% | [5] -13.3% | [6] -8.1%

COc1cccc(/S(C)=N/S(=O)(=O)c2ccc(C)cc2)c1 (configuration not stated)
inactive: [1] -11.2% | [2] -7.15% | [3] 2.8% | [4] -6.65% | [5] -8.65% | [6] 8.5%

CC1CCCC(=O)CCC1
inactive: [1] 2.9% | [2] -4.6% | [3] -9.05% | [4] 7.15% | [5] 10.8% | [6] 2.55%

O=C1c2ccccc2C(=O)N1c1ccc(Cl)cc1
inactive: [1] 3.5% | [2] 9.9% | [3] 12.6% | [4] 1.2% | [5] 22.8% | [6] 6.85%

CC(C)=CC(C)(O)c1nc2ccccc2s1 (configuration not stated)
inactive: [1] -2.75% | [2] 21.7% | [3] 7.25% | [4] -6.95% | [5] 1.1% | [6] 5.2%

CC(C)(OC(=O)c1ccc([N+](=O)[O-])cc1)C1CC1
inactive: [1] -12.1% | [2] 1.55% | [3] -23.6% | [4] -28.9% | [5] -11.1% | [6] -24.4%

CN1C(C)(C)NC(=S)C1(C)C
inactive: [1] 26.9% | [2] -18.1% | [3] -5.5% | [4] 11.7% | [5] 1.65% | [6] -9.65%

CC(C)(C)OC(=O)N(CCCN)CCCCN
inactive: [1] -7.65% | [2] -9.75% | [3] -40.5% | [4] -21.4% | [5] -32% | [6] -53.9%

O=C(Cc1nc2ccccc2[nH]c1=O)c1cccnc1
inactive: [1] -0.5% | [2] 8.25% | [3] 13.2% | [4] 1.55% | [5] -4.75% | [6] 16.3%

COc1ccc(Br)c(CN2CCc3ccccc32)c1OS(=O)(=O)c1ccc(C)cc1
inactive: [1] 13.8% | [2] -0.3% | [3] 18.7% | [4] 4.1% | [5] 5.45% | [6] 12.4%

CN1C(c2ccccc2)=C(C#N)C(=O)CC(c2ccco2)N1C (configuration not stated)
inactive: [1] 4.3% | [2] -4.4% | [3] 4.65% | [4] 10.9% | [5] 11% | [6] 13.1%

CC(=O)c1cc(C)c(O)c(C)c1
inactive: [1] -4.25% | [2] -8.8% | [3] 0.05% | [4] -4.05% | [5] -6.75% | [6] -5.55%

Cc1cc2ccccc2n1CC(=O)N1CCCC1
inactive: [1] -14.8% | [2] -28.6% | [3] -23.6% | [4] 0.8% | [5] 15.9% | [6] -11.8%

CCCCC/C(C)=C(\C#N)C(=O)OC
inactive: [1] -5.4% | [2] -29.1% | [3] -19.2% | [4] -15.3% | [5] -34% | [6] -27.4%

Nc1nc2cc(Cl)c(O)cc2o1
inactive: [1] -3.25% | [2] -11.6% | [3] -3.5% | [4] -6.7% | [5] -3.55% | [6] -7.9%

COc1c(NC(=O)c2cccc(C(=O)Nc3cccc([N+](=O)[O-])c3OC)c2)cccc1[N+](=O)[O-]
inactive: [1] -30.6% | [2] -15.8% | [3] -19.9% | [4] -49.1% | [5] -0.7% | [6] -15.5%

CCOC(=O)C(C)C(=O)C(C)C (configuration not stated)
inactive: [1] -1.65% | [2] 0.5% | [3] 0.75% | [4] -11.8% | [5] 13.7% | [6] -9.35%

CCOC(=O)Cn1cnc2sc3c(c2c1=O)CCCC3
inactive: [1] 13.4% | [2] 21.1% | [3] 30.6% | [4] 28.7% | [5] 19.4% | [6] 35.9%

CC1CCCCN1CCCO (configuration not stated)
inactive: [1] 14.6% | [2] -32.4% | [3] -22.1% | [4] 3.05% | [5] -14.6% | [6] 17.4%

Cc1ccc[nH]c1=O
inactive: [1] -9.9% | [2] -15.1% | [3] -0.6% | [4] -8.05% | [5] -8.45% | [6] 2.4%

CC(C)N1CC2CC(CN(C(=O)c3ccc(Cl)cc3)C2)C1
inactive: [1] -30.4% | [2] -8.45% | [3] -8.25% | [4] 2.95% | [5] -16.4% | [6] -5.9%

COC1CCC(/C=C(\C#N)C2CCC(OC)CC2)CC1 (configuration not stated)
inactive: [1] 37.6% | [2] 49.8% | [3] 42.8% | [4] 11.9% | [5] 51.2% | [6] 30%

Cc1onc(-c2ccc(-c3noc(C)c3C(=O)O)cc2)c1C(=O)O
inactive: [1] -1.9% | [2] -7.75% | [3] -3.25% | [4] -5.4% | [5] -10.4% | [6] 11.4%

O=C(OCc1ccccc1CN1CCCC1)c1ccc(Br)cc1
inactive: [1] 11% | [2] -6.05% | [3] -9.9% | [4] -16.9% | [5] 20.1% | [6] -17.9%

O=C(O)C1Cc2c([nH]c3ccccc23)C=N1 (configuration not stated)
inactive: [1] 27.9% | [2] 11.9% | [3] -2.3% | [4] 22.2% | [5] 16.4% | [6] 33.8%

O=C(Nc1ccccc1)c1ccccc1Cl
inactive: [1] 24.5% | [2] -0.15% | [3] 0.35% | [4] 2.8% | [5] -3.05% | [6] 12.3%

ONc1ccc(Cl)cc1
inactive: [1] -8.85% | [2] -11.8% | [3] -2.7% | [4] -10.8% | [5] 21.1% | [6] -6.6%

Cc1nc2ccc(Cl)cc2c2c1CCS2
inactive: [1] -19.1% | [2] -17.3% | [3] -2.8% | [4] -18.1% | [5] -23.1% | [6] -51.4%

OCCCNc1nc2cc(Br)ccc2c2ccc(Br)cc12
inactive: [1] 47.6% | [2] 4.75% | [3] 23.9% | [4] -3.65% | [5] 0.1% | [6] 19.1%

CC(C)=CC(=O)N1CCN(C(=O)C=C(C)C)CC1
inactive: [1] -33.9% | [2] -20.1% | [3] -5.75% | [4] 18.8% | [5] 10.9% | [6] -10.4%

Cc1ccc(CC(=O)C(=O)O)c([N+](=O)[O-])c1
inactive: [1] -9.7% | [2] 38.1% | [3] 4.5% | [4] -23.6% | [5] -17.9% | [6] 8.2%

Cc1ccc(Nc2ccc(O)cc2)cc1
inactive: [1] 40.4% | [2] -2.1% | [3] 29.5% | [4] -8.25% | [5] -10.8% | [6] 26%

CCN(CC)CCCNc1nc2ccccc2c2c1ncn2CC(C)C
inactive: [1] -51% | [2] 5.4% | [3] -20.8% | [4] 27.1% | [5] 13.2% | [6] 6.35%

COc1nc2c(c(O)c(C)c(=O)n2OC2OCC(OC(C)=O)C(OC(C)=O)C2OC(C)=O)c(=O)n1C (configuration not stated)
inactive: [1] -0.15% | [2] -19.4% | [3] -30.6% | [4] -1.85% | [5] -10.3% | [6] -20.8%

CN(C)CCCNC(=O)N/N=C\c1cccc2ccccc12
inactive: [1] -2.9% | [2] -24% | [3] -17.4% | [4] 14.8% | [5] -4% | [6] -6.45%

O=C1OC(=O)C2C3CC(C4OC34)C12 (configuration not stated)
inactive: [1] -12.2% | [2] 29.3% | [3] -3.55% | [4] -20.8% | [5] -9.9% | [6] 4.05%

CC(C)(CO)N=Cc1ccc(Cl)c(Cl)c1
inactive: [1] 2.35% | [2] -13.2% | [3] -16.5% | [4] -3.1% | [5] -11.5% | [6] -24.6%

COc1c(Cl)cc(NC(=S)C#N)cc1Cl
inactive: [1] 20.2% | [2] 20% | [3] 15.2% | [4] 39.6% | [5] 15.4% | [6] -30.9%

CC(C#N)OCCO (configuration not stated)
inactive: [1] 9.3% | [2] -2.3% | [3] 7.85% | [4] -1.85% | [5] -6.7% | [6] 5.15%

c1ccc2c(c1)C1CC3N=NC1C23 (configuration not stated)
inactive: [1] 3.3% | [2] -1.35% | [3] -10.5% | [4] -20.1% | [5] 3.8% | [6] -3.95%
